Reference: PubChem BioAssay (NCATS)
“And” between values parts separate entries of the source, which are not always exact repeats. Equal values may be shown once. Inconclusive results are not listed. The source made the active and inactive calls. Unless noted, the call rests on the fitted dose curve.

Experiments:
[1] = target: Glucocorticoid receptor (Homo sapiens) (UniProt P04150); experiment: qHTS assay for small molecule agonists of glucocorticoid receptor signaling (AID 588532; active means well fitted curve in the direction sought with a large enough effect in the signal ratio, with a control signal flat; the % refers to the signal ratio;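 further: 100% = dexamethasone at 0.1 µM and 0% = DMSO only wells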); conditions: HeLa MMTV-bla, beta-lactamase ratio, agonist, 18 h; stronger effect = higher value; percent of dexamethasone control, DMSO zero
Outline: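 MMTV-bla HeLa, beta-lactamase reporter; medium with 1% charcoal/dextran-stripped FBS; cpds up to 92 uM, 18 h, 37 C; CCF4 readout 460/530 nm; Hill fit → EC50, efficacy vs 0.1 uM dexamethasone = 100%.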

[2] = target: Glucocorticoid receptor (Homo sapiens) (UniProt P04150); experiment: qHTS assay for small molecule antagonists of glucocorticoid receptor signaling (AID 588533; active means well fitted inhibition curve with a large enough effect in the signal ratio, with a control signal flat, not every such curve was filed as active; the % refers to the signal ratio;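 further: cells stimulated with 2 nM dexamethasone as agonist; on the % scale 0 is the no-effect control and ±100 the full control effect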); conditions: HeLa MMTV-bla, GRE beta-lactamase ratio, antagonist mode, 18 h; series mostly up to 76.8 µM
Outline: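 Antagonist-mode qHTS: compound titrations added to GRE-bla HeLa cells, then dexamethasone 2 nM final; 18 h, 37 C. CCF4 FRET fluorescence normalized to dexamethasone and DMSO; IC50 from Hill fit.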

[3] = qHTS assay for small molecule antagonists of peroxisome proliferator-activated receptor delta signaling (AID 588535; active means well fitted inhibition curve with a large enough effect in the signal ratio, with a control signal flat, not every such curve was filed as active; the % refers to the signal ratio;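 on max response: cells co-treated with a PPAR-delta agonist as stimulator during compound exposure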); conditions: HEK293T PPARd-UAS-bla, beta-lactamase FRET ratio, 18 h; 460 nm channel
Outline: (§1)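 Inhibition of PPAR-delta response element-driven beta-lactamase expression is measured in HEK293T cells exposed to a compound titration series for 18 hrs at 37 C. Half-maximal inhibition comes from Hill equation fitting.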

[4] = target: Peroxisome proliferator-activated receptor delta (Homo sapiens) (UniProt Q03181); experiment: as above; conditions: HEK293T PPARd-UAS-bla, beta-lactamase FRET ratio, 18 h; series mostly up to 76.7 µM
Outline: as §1

[5] = target: Peroxisome proliferator-activated receptor gamma (Homo sapiens) (UniProt P37231); experiment: qHTS assay for small molecule agonists of peroxisome proliferator-activated receptor gamma signaling (AID 588536; active means well fitted curve in the direction sought with a large enough effect in the signal ratio, with a control signal flat, not every such curve was filed as active; the % refers to the signal ratio;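 further: 0% = DMSO basal wells and 100% = rosiglitazone at 2 µM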); conditions: HEK293 PPARg-UAS-bla, beta-lactamase ratio, 16 h, percent of rosiglitazone response, DMSO as zero; series mostly up to 76.7 µM
Outline: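 Beta-lactamase reporter read-out: CCF4 fluorescence (ex 405, em 460/530 nm) after 2 h at RT. HEK293 GeneBLAzer cells were treated for 16 h at 37 C. Hill fits gave EC50 and efficacy versus 2 uM rosiglitazone (100%) and DMSO (0%).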

[6] = target: Peroxisome proliferator-activated receptor gamma (Homo sapiens) (UniProt P37231); experiment: qHTS assay for small molecule antagonists of peroxisome proliferator-activated receptor gamma signaling (AID 588537; active means well fitted inhibition curve with a large enough effect in the signal ratio, with a control signal flat, not every such curve was filed as active; the % refers to the signal ratio;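 further: reporter cells co-stimulated with 50 nM rosiglitazone agonist during compound treatment; % of control where 0% means no effect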); conditions: HEK293 PPARg-UAS-bla, beta-lactamase ratio, antagonist mode; series mostly up to 76.8 µM
Outline: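 Compounds are tested as concentration series for inhibition of rosiglitazone-driven (50 nM) reporter expression in GeneBLAzer PPAR-gamma-UAS-bla HEK293 cells. After 16 h at 37 C, CCF4 substrate is added for 2 h at room temperature and blue/green fluorescence is measured.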

[7] = target: Vitamin D3 receptor (Homo sapiens) (UniProt P11473); experiment: qHTS assay for small molecule antagonists of vitamin D receptor signaling (AID 588541); conditions: HEK293T VDR-UAS-bla, beta-lactamase ratio, antagonist mode; series mostly up to 76.7 µM;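 further: receptor activated by calcitriol during compound treatment; on the % scale 0 is the no-effect control and ±100 the full control effect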
Outline: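 VDR-UAS-bla HEK293T cells (2000/well, 2% charcoal-stripped FBS) were treated with titrated compounds plus 1-alpha,25-dihydroxyvitamin D3 (50 nM or 3 nM final) for 16 h at 37 C. CCF4 beta-lactamase fluorescence was read; Hill fits gave IC50.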

[8] = target: Vitamin D3 receptor (Homo sapiens) (UniProt P11473); experiment: qHTS assay for small molecule agonists of vitamin D receptor signaling (AID 588543); conditions: HEK293T VDR-UAS-bla, beta-lactamase ratio, 16 h; series mostly up to 76.8 µM;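 further: 0% = DMSO basal and 100% = reference agonist control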
Outline: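 Agonist-mode beta-lactamase reporter: HEK293T VDR-UAS-bla cells in charcoal-stripped 2% FBS, compound series 16 h 37 C, CCF4 2 h RT. EC50 from Hill fit, scaled against DMSO and 50 nM calcitriol control.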

[9] = qHTS assay for small molecule agonists of retinoid X receptor alpha signaling (AID 588544); conditions: HEK293T RXRa-UAS-bla, beta-lactamase reporter, 18 h; 530 nm emission;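 on activation: 0% = DMSO basal wells and 100% = reference agonist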
[10] = target: Retinoic acid receptor RXR-alpha (Homo sapiens) (UniProt P19793); experiment: as above; conditions: HEK293T RXRa-UAS-bla, beta-lactamase reporter, 18 h; series mostly up to 76.7 µM
[11] = qHTS assay for small molecule antagonists of retinoid X receptor alpha signaling (AID 588546; active means well fitted inhibition curve with a large enough effect in the signal ratio, with a control signal flat, not every such curve was filed as active; the % refers to the signal ratio;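 further: cells stimulated with 9-cis-retinoic acid as agonist; on the % scale 0 is the no-effect control and ±100 the full control effect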); conditions: HEK293T RXRa-UAS-bla, beta-lactamase ratio, antagonist mode; measured here: W530 green channel, cytotoxicity proxy
Outline: (§2)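 Beta-lactamase reporter inhibition, read as CCF4 fluorescence ratio (ex 405, em 460/530 nm) after 2 h at RT. HEK293T UAS-bla cells, 2500/well, were stimulated with 9-cis-RA at 500 or 100 nM final alongside test compound for 18 h at 37 C.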

[12] = target: Retinoic acid receptor RXR-alpha (Homo sapiens) (UniProt P19793); experiment: as above; conditions: HEK293T RXRa-UAS-bla, beta-lactamase ratio, antagonist mode
Outline: as §2

[13] = target: Thyroid hormone receptor beta (Homo sapiens) (UniProt P10828); experiment: qHTS assay for small molecule antagonists of thyroid hormone receptor beta signaling (AID 588547; active means well fitted inhibition curve with a large enough effect in the signal ratio, with a control signal flat, not every such curve was filed as active; the % refers to the signal ratio;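 further: cells stimulated with 0.4 nM T3 agonist during compound exposure; on the % scale 0 is the no-effect control and ±100 the full control effect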); conditions: TR-UAS-bla HEK293, beta-lactamase ratio, antagonist mode, 18 h
Outline: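 TR-UAS-bla GripTite HEK293 cells in 2% charcoal/dextran FBS medium were preincubated 4 h at 37 C, given compound (0.59 nM to 92 uM) plus 0.4 nM T3 (final) for 18 h, then CCF4 for 2 h at RT; Hill fit gave IC50.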

[14] = target: Voltage-gated inwardly rectifying potassium channel KCNH2 (Homo sapiens) (UniProt Q12809); experiment: qHTS Assay for Small Molecule Inhibitors of the Human hERG Channel Activity (AID 588834; active means well fitted inhibition curve with a large enough effect;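 further: top concentration of the series differs between compounds; on the % scale 0 is the no-effect control and ±100 the full control effect; lower thallium flux fluorescence means stronger hERG block; nearly all actives have a fitted effect of over 50% in size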); conditions: U2OS BacMam hERG, FluxOR thallium flux fluorescence; series mostly up to 92.2 µM
Outline: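 hERG block measured as reduced thallium-dye (FluxOR) fluorescence after stimulation buffer addition, read over 2 min. Cells were hERG-BacMam-transduced U2OS exposed to compound ~10 min […]; concentration-response fitted with Hill equation for AC50.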

[15] = qHTS assay for small molecule agonists of the antioxidant response element (ARE) signaling pathway (AID 651741; active means well fitted activation curve with a large enough effect in the signal ratio; the % refers to the signal ratio; further: % of control where 0% means no effect); conditions: HepG2 ARE-bla reporter, beta-lactamase FRET ratio, 16 h; series mostly up to 96 µM
Outline: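 Reporter: beta-lactamase under ARE, stably in HepG2. Exposure: 16 h, 37 C, compounds delivered in DMSO by pin tool after 5 h cell preincubation. Readout: FRET substrate fluorescence after 2 h at RT.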

[16] = qHTS assay for small molecule activators of the p53 signaling pathway (AID 651743; active means well fitted activation curve with a large enough effect in the signal ratio, not every such curve was filed as active; the % refers to the signal ratio; further: % of control where 0% means no effect); conditions: HCT-116 p53RE-bla, beta-lactamase FRET ratio, 16 h; stronger effect = higher value
Outline: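 Agonist-mode quantitative HTS in HCT-116 cells carrying a p53-response-element beta-lactamase reporter; 16 h compound treatment at 37 C, then FRET substrate loading for 2 h at room temperature and fluorescence read.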

[17] = qHTS assay for small molecule activators of the nuclear factor-kappa B (NF-kB) signaling pathway (AID 651749; active means well fitted activation curve with a large enough effect in the signal ratio; the % refers to the signal ratio; further: % of control where 0% means no effect); conditions: NF-kB-bla ME-180 cells, beta-lactamase FRET ratio, 16 h; stronger effect = higher value
Outline: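 Human ME-180 cervical cells with an NF-kB-bla construct; compounds added via 23 nL pin transfer, DMSO as vehicle; incubation 16 hr. Reporter activity measured by FRET disruption.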

[18] = qHTS assay for small molecule disruptors of the mitochondrial membrane potential - 1 hr assay (AID 651754); conditions: series mostly up to 92.2 µM; further: on the % scale 0 is the no-effect control and ±100 the full control effect; nearly all actives have a fitted effect of over 35% in size
Outline: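 Loss of mitochondrial potential shifts the cationic dye from red mitochondrial aggregates to green cytoplasmic monomers. Cells (HepG2) are treated with compound for 1 hr before a 30 min dye incubation at 37C.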

[19] = target: Bile acid receptor (Homo sapiens) (UniProt Q96RI1); experiment: qHTS assay for small molecule antagonists of farnesoid X receptor signaling (AID 588526); conditions: HEK293T FXR-UAS-bla, beta-lactamase ratio, antagonist mode; series mostly up to 76.7 µM; further: on the % scale 0 is the no-effect control and ±100 the full control effect
Outline: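 Concentration-response titrations were fitted to the Hill equation for half-maximal inhibition and maximal response, with data normalised to 50 uM chenodeoxycholic acid and DMSO control wells. Cells: FXR-UAS-bla HEK293T, dialyzed FBS.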

[20] = target: Thyroid hormone receptor beta (Homo sapiens) (UniProt P10828); experiment: qHTS assay for small molecule agonists of thyroid hormone receptor beta signaling (AID 588545); conditions: TR-UAS-bla GripTite HEK 293, beta-lactamase ratio, agonist mode, 18 h, percent of T3 response, DMSO as zero; series mostly up to 76.7 µM
Outline: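 Agonist activity was read as beta-lactamase CCF4 fluorescence (405 ex, 460/530 em), scaled between DMSO (0%) and 10 nM T3 (100%), then Hill-fitted for EC50 and efficacy. HEK 293 TR-UAS-bla cells in 2% charcoal/dextran FBS medium were exposed 18 h at 37 C.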

Chain of Peroxisome proliferator-activated receptor delta (Homo sapiens) (Q03181 whole entry, looked up): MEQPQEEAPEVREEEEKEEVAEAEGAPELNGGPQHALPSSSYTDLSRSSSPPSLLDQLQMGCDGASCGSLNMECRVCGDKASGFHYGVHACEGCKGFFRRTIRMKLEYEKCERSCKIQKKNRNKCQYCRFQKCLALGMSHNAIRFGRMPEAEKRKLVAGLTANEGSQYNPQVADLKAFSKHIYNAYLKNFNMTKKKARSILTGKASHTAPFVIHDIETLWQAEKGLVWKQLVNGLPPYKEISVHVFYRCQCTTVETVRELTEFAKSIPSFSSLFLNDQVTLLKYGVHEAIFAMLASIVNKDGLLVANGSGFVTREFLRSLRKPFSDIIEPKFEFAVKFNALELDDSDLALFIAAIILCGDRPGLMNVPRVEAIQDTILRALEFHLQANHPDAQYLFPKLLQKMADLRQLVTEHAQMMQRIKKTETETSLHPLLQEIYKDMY
Chain of Glucocorticoid receptor (Homo sapiens) (P04150 whole entry, looked up): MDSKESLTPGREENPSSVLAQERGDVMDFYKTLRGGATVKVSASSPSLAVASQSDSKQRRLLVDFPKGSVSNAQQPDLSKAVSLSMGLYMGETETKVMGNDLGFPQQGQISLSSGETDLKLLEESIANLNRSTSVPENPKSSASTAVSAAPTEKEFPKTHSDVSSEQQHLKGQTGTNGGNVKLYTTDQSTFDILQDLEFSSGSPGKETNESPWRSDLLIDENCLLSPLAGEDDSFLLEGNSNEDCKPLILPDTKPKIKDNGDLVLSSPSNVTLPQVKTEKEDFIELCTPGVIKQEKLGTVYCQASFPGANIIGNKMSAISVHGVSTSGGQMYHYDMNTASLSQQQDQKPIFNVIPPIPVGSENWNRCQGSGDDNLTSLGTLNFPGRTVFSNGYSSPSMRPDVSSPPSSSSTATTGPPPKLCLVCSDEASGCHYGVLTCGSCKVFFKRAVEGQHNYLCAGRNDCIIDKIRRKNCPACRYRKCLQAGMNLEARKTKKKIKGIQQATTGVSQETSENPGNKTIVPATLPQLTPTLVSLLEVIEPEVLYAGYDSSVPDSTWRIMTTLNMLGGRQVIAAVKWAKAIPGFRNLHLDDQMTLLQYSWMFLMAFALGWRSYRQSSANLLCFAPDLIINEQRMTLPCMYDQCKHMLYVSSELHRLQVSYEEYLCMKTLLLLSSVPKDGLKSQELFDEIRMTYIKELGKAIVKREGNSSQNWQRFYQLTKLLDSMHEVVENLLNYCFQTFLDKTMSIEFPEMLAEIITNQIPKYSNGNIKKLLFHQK
Chain of Peroxisome proliferator-activated receptor gamma (Homo sapiens) (P37231 whole entry, looked up): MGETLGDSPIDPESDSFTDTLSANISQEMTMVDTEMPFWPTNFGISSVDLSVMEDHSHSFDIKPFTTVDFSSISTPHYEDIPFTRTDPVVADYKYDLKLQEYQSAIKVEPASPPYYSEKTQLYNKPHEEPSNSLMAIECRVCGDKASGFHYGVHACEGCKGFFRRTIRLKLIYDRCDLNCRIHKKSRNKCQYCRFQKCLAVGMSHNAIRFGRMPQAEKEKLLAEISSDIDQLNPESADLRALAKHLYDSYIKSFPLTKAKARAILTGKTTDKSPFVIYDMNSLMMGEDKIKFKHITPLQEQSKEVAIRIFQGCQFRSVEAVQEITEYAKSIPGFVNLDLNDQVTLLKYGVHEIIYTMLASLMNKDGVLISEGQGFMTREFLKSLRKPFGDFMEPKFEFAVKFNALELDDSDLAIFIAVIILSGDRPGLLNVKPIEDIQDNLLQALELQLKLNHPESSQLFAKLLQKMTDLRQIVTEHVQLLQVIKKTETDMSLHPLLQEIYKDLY
Chain of Bile acid receptor (Homo sapiens) (Q96RI1 whole entry, looked up): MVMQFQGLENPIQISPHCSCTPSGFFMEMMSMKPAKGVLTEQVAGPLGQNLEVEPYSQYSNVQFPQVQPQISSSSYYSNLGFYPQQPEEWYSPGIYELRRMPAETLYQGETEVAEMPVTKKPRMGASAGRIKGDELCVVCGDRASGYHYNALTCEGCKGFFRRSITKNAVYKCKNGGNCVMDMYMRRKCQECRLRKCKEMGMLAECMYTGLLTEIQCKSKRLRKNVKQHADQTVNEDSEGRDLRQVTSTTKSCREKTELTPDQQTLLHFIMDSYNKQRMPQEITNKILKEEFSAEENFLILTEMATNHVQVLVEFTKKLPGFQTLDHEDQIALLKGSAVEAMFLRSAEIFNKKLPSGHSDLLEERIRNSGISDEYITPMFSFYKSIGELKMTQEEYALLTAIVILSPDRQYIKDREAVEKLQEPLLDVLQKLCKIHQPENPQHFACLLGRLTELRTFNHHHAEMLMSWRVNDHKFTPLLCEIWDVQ
Chain of Vitamin D3 receptor (Homo sapiens) (P11473 whole entry, looked up): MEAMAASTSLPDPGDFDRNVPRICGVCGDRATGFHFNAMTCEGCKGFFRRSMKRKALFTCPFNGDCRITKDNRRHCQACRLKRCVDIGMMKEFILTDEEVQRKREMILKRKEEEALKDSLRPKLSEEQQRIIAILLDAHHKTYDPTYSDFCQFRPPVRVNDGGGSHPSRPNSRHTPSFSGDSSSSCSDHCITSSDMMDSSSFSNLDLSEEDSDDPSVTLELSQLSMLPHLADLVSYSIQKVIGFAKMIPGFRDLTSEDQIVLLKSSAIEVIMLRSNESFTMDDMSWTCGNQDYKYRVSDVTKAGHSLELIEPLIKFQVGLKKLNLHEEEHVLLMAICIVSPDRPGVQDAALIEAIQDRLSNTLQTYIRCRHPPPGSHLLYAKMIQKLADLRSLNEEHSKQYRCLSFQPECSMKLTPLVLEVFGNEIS
Chain of Thyroid hormone receptor beta (Homo sapiens) (P10828 whole entry, looked up): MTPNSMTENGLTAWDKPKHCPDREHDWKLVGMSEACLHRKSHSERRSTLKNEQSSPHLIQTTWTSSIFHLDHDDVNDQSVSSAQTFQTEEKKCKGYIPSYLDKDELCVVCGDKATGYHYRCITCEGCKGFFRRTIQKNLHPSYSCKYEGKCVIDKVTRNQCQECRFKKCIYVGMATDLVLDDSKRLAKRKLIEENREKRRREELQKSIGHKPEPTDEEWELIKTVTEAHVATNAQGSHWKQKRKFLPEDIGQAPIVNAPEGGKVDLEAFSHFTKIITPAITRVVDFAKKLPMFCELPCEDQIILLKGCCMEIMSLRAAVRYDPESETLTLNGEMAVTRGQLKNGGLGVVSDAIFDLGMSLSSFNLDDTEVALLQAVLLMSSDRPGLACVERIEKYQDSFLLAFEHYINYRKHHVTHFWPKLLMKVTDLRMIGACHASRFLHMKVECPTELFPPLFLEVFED
Chain of Retinoic acid receptor RXR-alpha (Homo sapiens) (P19793 whole entry, looked up): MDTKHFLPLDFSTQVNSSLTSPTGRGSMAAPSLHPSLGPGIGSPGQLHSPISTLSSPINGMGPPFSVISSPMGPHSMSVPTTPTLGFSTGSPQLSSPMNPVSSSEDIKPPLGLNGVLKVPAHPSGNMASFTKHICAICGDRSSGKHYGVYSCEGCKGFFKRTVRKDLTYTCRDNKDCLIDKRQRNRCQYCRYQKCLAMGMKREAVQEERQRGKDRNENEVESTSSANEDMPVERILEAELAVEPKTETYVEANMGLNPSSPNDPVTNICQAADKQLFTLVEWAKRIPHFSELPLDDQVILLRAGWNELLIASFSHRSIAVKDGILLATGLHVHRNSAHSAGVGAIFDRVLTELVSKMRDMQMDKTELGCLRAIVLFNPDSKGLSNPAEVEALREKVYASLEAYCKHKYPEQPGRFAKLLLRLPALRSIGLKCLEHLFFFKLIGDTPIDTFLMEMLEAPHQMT
Chain of Voltage-gated inwardly rectifying potassium channel KCNH2 (Homo sapiens) (Q12809 whole entry, looked up): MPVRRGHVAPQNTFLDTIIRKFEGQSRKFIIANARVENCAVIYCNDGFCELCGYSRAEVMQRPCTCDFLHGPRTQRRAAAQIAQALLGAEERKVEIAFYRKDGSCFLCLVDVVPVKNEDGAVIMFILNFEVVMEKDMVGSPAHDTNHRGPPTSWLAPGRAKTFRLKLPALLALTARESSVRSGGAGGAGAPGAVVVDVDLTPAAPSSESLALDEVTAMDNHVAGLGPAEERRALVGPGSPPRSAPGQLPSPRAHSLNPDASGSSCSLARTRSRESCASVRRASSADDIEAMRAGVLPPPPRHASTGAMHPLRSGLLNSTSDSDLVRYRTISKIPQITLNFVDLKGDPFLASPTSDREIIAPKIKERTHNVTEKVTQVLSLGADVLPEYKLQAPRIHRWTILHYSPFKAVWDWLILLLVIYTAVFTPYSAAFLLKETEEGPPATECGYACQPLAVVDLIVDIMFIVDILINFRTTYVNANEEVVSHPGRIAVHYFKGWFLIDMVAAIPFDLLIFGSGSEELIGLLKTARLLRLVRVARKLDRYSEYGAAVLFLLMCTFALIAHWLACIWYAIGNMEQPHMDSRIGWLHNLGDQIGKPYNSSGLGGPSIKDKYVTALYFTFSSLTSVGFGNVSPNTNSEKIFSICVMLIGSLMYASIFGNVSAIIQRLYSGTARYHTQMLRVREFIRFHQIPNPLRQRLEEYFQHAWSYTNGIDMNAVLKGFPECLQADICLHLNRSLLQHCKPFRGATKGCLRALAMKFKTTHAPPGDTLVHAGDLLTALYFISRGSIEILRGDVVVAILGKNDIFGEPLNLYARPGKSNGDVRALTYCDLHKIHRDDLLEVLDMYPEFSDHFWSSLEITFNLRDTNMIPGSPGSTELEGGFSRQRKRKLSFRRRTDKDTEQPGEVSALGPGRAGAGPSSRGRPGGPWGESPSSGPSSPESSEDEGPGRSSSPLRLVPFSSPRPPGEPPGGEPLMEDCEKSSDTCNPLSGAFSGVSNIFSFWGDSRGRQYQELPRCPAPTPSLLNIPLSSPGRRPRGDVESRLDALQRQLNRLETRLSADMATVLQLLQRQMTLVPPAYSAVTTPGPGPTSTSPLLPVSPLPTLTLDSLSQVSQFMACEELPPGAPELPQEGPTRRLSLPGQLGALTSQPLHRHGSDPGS

O=[N+]([O-])c1ccc(CCO)cc1
inactive: activation [1] -5.66% | outcome [2] | Potency [4] | outcome [5] | outcome [6] | outcome [7] | outcome [8] | outcome [10] | max response [12] 2.63% | activity change % (negative = inhibition) [13] 3.64% | Potency [14] | Potency [15] | activation [16] -2.15% | activation [17] -0.318% | Potency [18]
-0.777%: max response [11]
19.9%: max response [3]
-1.7%: max response [9]

O=C(O[C@@H](C(=O)O)[C@@H](OC(=O)c1ccccc1)C(=O)O)c1ccccc1
-17.8%: max response [9]
-10.6%: max response [3]
4.27%: max response [11]
inactive: activation [1] -3.12% | outcome [2] | Potency [4] | outcome [5] | outcome [6] | outcome [10] | max response [12] -0.94% | Potency [14] | activation [16] -2.28% | activation [17] 0.306% | Potency [18]

O=C1OC(=O)c2c(Cl)c(Cl)c(Cl)c(Cl)c21
-11.3%: max response [3]
-4.9% and 1.94%: max response [11]
-5.89% and -6.44%: max response [9]
inactive: outcome [19] | Potency [4] | outcome [5] | outcome [10] | outcome [20] | max response [12] 0.977% and -5.45% | activity change % (negative = inhibition) [13] -1.32% and -1.29% | Potency [14] | Potency [15] | activation [16] -2.26% and 13.1% | Potency [18]

O=[N+]([O-])c1ccc2nc[nH]c2c1
inactive: outcome [19] | outcome [5] | outcome [6] | outcome [10] | activity change % (negative = inhibition) [13] 5.36% | Potency [14] | Potency [15] | activation [17] 0.954%
-26.8%: max response [9]

CCCCCCC=O
9.36%: max response [11]
-2.47%: max response [9]
-42.7%: max response [3]
inactive: activation [1] -0.214% | outcome [2] | Potency [4] | outcome [5] | outcome [6] | outcome [7] | outcome [8] | outcome [10] | outcome [20] | max response [12] 7.58% | activity change % (negative = inhibition) [13] -17.7% | Potency [14] | Potency [15] | activation [16] 0.659% | activation [17] -0.682% | Potency [18]

CC(=O)Nc1ccccc1C
8.94%: max response [3]
-2.35%: max response [9]
-11.2%: max response [11]
inactive: activation [1] -4.6% | outcome [2] | Potency [4] | outcome [5] | outcome [6] | outcome [7] | outcome [8] | outcome [10] | outcome [20] | activity change % (negative = inhibition) [13] 4.18% | Potency [14] | Potency [15] | activation [16] 0.555% | activation [17] -0.805% | Potency [18]

O=[N+]([O-])c1ccc(Cl)cc1Cl
-6.43%: max response [9]
-4.28%: max response [11]
inactive: activation [1] 2.45% | outcome [2] | Potency [4] | outcome [5] | outcome [6] | outcome [10] | outcome [20] | max response [12] 10.3% | activity change % (negative = inhibition) [13] 17.6% | Potency [14] | activation [17] 0.0961% | Potency [18]
2.66%: max response [3]
